The target of assay [1] is Tyrosine-protein phosphatase non-receptor type substrate 1 (Homo sapiens) + Leukocyte surface antigen CD47 (Homo sapiens) (UniProt P78324+Q08722). As to the kind of experiment: CD47-SIRPalpha protein protein interaction - Alpha assay qHTS validation (AID 1347059).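 Note: bead proximity luminescence from CD47 binding SIRPalpha after compound preincubation with SIRPalpha.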 The gist of the method: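 SIRPalpha-biotin 25 nM + cpd, 30 min RT, dark; add CD47-His 12.5 nM, 30 min; add Ni-NTA/SAV beads 10 ug/mL, 30 min; AlphaScreen. Buffer PBS pH 7.4 + 0.05% IGEPAL CA-630. Non-biotinylated SIRPalpha as control inhibitor.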
On the technique in general: In qHTS, concentration-response curves come from the screen itself.

Assay [2] deals with Parathyroid hormone/parathyroid hormone-related peptide receptor (Homo sapiens) (UniProt Q03431). In words: qHTS for PTHR1 Agonists: Optimization Screen against the NCGC LOPAC library (AID 1347079).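 Note: GloSensor cAMP luminescence in HEK-293 GP2 cells expressing human PTHR1 with IBMX.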 The gist of the method:
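Signal increase flags agonism. GP2 cells, derived from HEK-293, express human PTHR1 and a GloSensor cAMP construct.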

Assay [3] in a line: qHTS of pediatric cancer cell lines to identify multiple opportunities for drug repurposing: Primary screen for TC32 cells (AID 1347089). Note: potency is the fitted concentration of half-maximal effect; nearly all actives have a fitted effect of over 60% in size. Summed up: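 A viability screen of TC32 cells was run over 48 h, with primary MIPE doses spanning 0.78 nM–46 µM and NPC doses 0.59 nM–46 µM. ATP luminescence (CellTiter-Glo) served as the read-out.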
Assay [4] in a line: qHTS of pediatric cancer cell lines to identify multiple opportunities for drug repurposing: Primary screen for DAOY cells (AID 1347090). Note: potency is the fitted concentration of half-maximal effect; nearly all actives have a fitted effect of over 55% in size. The gist of the method:
(§1)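 Viability measured as metabolically active cells via CellTiter-Glo luminescence following 48 hours of compound exposure, 11-point dilutions in confirmatory testing. 500-1,000 cells/well plated 5 hours before dosing; controls were DMSO and 2.3 µM bortezomib.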

A short description of assay [5]: qHTS of pediatric cancer cell lines to identify multiple opportunities for drug repurposing: Primary screen for SJ-GBM2 cells (AID 1347091). Note: potency is the fitted concentration of half-maximal effect. Summed up:
as §1

Assay [6] in a line: qHTS of pediatric cancer cell lines to identify multiple opportunities for drug repurposing: Primary screen for A673 cells (AID 1347092). Note: nearly all actives have a fitted effect of over 45% in size. Note: potency is the fitted concentration of half-maximal effect. Summed up:
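Titration-based qHTS on A673 cells: MIPE compounds spanned 11 points (0.78 nM to 46 µM final), NPC compounds 8 points (0.59 nM to 46 µM final). Viability after 48 h was measured by ATP luminescence.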

Assay [7] can be described thus: qHTS of pediatric cancer cell lines to identify multiple opportunities for drug repurposing: Primary screen for BT-37 cells (AID 1347094). Note: potency is the fitted concentration of half-maximal effect. Summed up: (§2)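 500-1,000 cells/well; 5 h pre-incubation 37 °C/5% CO2; compound pinned; 48 h; CellTiter-Glo, 15 min RT; luminescence. MIPE 11-pt from 0.78 nM, NPC 8-pt from 0.59 nM final. Bortezomib 2.3 µM final as positive control.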

A short description of assay [8]: qHTS of pediatric cancer cell lines to identify multiple opportunities for drug repurposing: Primary screen for NB-EBc1 cells (AID 1347095). Note: potency is the fitted concentration of half-maximal effect. Summed up: as §2
Assay [9] can be described thus: qHTS of pediatric cancer cell lines to identify multiple opportunities for drug repurposing: Primary screen for U-2 OS cells (AID 1347096). Note: nearly all actives have a fitted effect of over 50% in size. Note: potency is the fitted concentration of half-maximal effect. Summed up:
(§3)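 Viability after 48 h compound treatment at 37C, 500-1,000 cells/well, read as ATP luminescence with CellTiter-Glo. Primary screens used 11-point (MIPE, 0.78 nM-46 µM) or 8-point (NPC, 0.59 nM-46 µM) final concentrations; follow-up screens used 11-point dilutions.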

Assay [10] is described as follows: qHTS of pediatric cancer cell lines to identify multiple opportunities for drug repurposing: Primary screen for Saos-2 cells (AID 1347097). Note: potency is the fitted concentration of half-maximal effect; nearly all actives have a fitted effect of over 40% in size. The gist of the method: as §2
A short description of assay [11]: qHTS of pediatric cancer cell lines to identify multiple opportunities for drug repurposing: Primary screen for SK-N-SH cells (AID 1347098). Note: nearly all actives have a fitted effect of over 65% in size. Note: potency is the fitted concentration of half-maximal effect. The gist of the method:
(§4)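 Cells (500-1,000/well) rested 5 h, then received compounds for 48 h; metabolically active cells were measured by CellTiter-Glo luminescence. Final concentrations spanned up to 46 µM (MIPE, 11-point) or 0.59 nM-46 µM (NPC, 8-point) in primary screens, 11-point in follow-ups.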

Assay [12] can be described thus: qHTS of pediatric cancer cell lines to identify multiple opportunities for drug repurposing: Primary screen for LAN-5 cells (AID 1347100). Note: potency is the fitted concentration of half-maximal effect. The gist of the method:
as §3

Assay [13] is described as follows: qHTS of pediatric cancer cell lines to identify multiple opportunities for drug repurposing: Primary screen for BT-12 cells (AID 1347101). Note: nearly all actives have a fitted effect of over 25% in size. Note: potency is the fitted concentration of half-maximal effect. Summed up:
as §4

A short description of assay [14]: qHTS of pediatric cancer cell lines to identify multiple opportunities for drug repurposing: Primary screen for Rh18 cells (AID 1347102). Note: nearly all actives have a fitted effect of over 65% in size. Note: potency is the fitted concentration of half-maximal effect. The gist of the method: as §3
Assay [15] can be described thus: qHTS of pediatric cancer cell lines to identify multiple opportunities for drug repurposing: Primary screen for OHS-50 cells (AID 1347103). Note: nearly all actives have a fitted effect of over 40% in size. Note: potency is the fitted concentration of half-maximal effect. The gist of the method: as §4
Assay [16] can be described thus: qHTS of pediatric cancer cell lines to identify multiple opportunities for drug repurposing: Primary screen for RD cells (AID 1347104). Note: nearly all actives have a fitted effect of over 55% in size. Note: potency is the fitted concentration of half-maximal effect. Summed up:
as §2

Assay [17] can be described thus: qHTS of pediatric cancer cell lines to identify multiple opportunities for drug repurposing: Primary screen for SK-N-MC cells (AID 1347093). Note: potency is the fitted concentration of half-maximal effect. The gist of the method:
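Metabolically active cells were quantified by ATP-dependent luminescence (CellTiter-Glo, 15 min at room temperature) following 48 h treatment. Cells had been plated at 500-1,000 per well and settled for 5 h beforehand.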

The nature of assay [18]: qHTS of pediatric cancer cell lines to identify multiple opportunities for drug repurposing: Primary screen for NB1643 cells (AID 1347099). Note: nearly all actives have a fitted effect of over 50% in size. Note: potency is the fitted concentration of half-maximal effect. The gist of the method:
as §2

Assay [19] in a line: NS1 protein of Zika virus - qHTS assay to identify small molecule inhibitors in human HEK 293 cells (AID 1347053). Note: series mostly up to about 46 µM; nearly all actives have a fitted effect of over 55% in size. Summed up:
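Readout was TR-FRET using paired anti-NS1 antibodies after 24 h infection of HEK 293 cells with ZIKV MR766 (MOI = 0.5). Compound preceded virus by 1 h; reduced signal reflects lower NS1 expression.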

The text below walks through data of PubChem BioAssay (NCATS).

Inconclusive results are not listed. Calls of active or inactive are those of the source. Calls come from the whole dose curve; as a rule, active = well fitted curve in the direction sought with a large enough effect; inconclusive = small, poorly fitted or top-dose-only effect, or another doubt; inactive = no such curve, though single readings can be large; an effect the other way counts as inactive or inconclusive.

Parathyroid hormone/parathyroid hormone-related peptide receptor (Homo sapiens), sequence (Q03431 whole entry, looked up): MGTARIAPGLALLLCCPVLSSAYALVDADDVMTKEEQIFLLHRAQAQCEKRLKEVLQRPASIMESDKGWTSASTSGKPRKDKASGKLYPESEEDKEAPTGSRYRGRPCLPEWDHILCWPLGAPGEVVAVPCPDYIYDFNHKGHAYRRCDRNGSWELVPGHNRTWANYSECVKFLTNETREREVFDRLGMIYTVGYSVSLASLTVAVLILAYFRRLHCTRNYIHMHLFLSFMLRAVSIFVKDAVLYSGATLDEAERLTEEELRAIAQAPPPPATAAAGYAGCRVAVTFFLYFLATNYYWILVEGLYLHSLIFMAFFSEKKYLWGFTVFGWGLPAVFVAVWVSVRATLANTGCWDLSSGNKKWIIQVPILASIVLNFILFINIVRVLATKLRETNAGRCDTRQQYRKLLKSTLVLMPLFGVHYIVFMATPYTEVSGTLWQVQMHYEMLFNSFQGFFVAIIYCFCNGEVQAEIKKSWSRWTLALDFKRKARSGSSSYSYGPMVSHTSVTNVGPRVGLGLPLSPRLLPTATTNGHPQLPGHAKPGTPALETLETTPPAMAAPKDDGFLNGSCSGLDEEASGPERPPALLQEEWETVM
Tyrosine-protein phosphatase non-receptor type substrate 1 (Homo sapiens) + Leukocyte surface antigen CD47 (Homo sapiens), sequence (P78324 whole entry, looked up): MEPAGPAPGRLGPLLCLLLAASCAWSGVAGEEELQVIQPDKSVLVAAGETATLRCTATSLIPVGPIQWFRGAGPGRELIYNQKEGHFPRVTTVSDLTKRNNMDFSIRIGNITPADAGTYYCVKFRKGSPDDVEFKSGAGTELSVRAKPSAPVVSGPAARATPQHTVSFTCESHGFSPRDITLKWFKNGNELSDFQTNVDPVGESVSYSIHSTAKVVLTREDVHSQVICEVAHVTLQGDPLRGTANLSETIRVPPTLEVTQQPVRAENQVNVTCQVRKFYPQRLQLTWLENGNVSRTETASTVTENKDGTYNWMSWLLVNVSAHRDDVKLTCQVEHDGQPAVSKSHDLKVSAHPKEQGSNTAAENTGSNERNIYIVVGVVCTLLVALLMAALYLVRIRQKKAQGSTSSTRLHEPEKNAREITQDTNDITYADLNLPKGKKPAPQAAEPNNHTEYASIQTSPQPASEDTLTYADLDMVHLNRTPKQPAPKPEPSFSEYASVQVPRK
Tyrosine-protein phosphatase non-receptor type substrate 1 (Homo sapiens) + Leukocyte surface antigen CD47 (Homo sapiens), sequence (Q08722 whole entry, looked up): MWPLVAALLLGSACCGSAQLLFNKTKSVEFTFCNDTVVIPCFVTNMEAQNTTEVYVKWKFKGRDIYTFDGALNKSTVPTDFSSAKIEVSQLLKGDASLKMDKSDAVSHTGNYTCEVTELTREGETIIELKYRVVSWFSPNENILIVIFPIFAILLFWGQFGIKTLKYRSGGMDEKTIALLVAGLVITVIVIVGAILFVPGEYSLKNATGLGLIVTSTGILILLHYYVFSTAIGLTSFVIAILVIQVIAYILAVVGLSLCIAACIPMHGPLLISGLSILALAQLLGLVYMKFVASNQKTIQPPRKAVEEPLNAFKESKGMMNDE

Consider `CC(C)C[C@H]1C(=O)N2CCC[C@H]2[C@]2(O)O[C@](NC(=O)[C@@H]3C=C4c5cccc6[nH]c(Br)c(c56)C[C@H]4N(C)C3)(C(C)C)C(=O)N12`, for which, in assay [1], the Potency result was “inactive”. For the same compound, in assay [2], the compound was called inactive.

As for `CCCCC(CC)CN=C(N)NC(N)=NCCCCCCN=C(N)NC(N)=NCC(CC)CCCC` (configuration not stated), the Potency in assay [3] was 21 µM (active); in assay [4], 8.41 µM (active); in assay [5] it was 1.06 µM (active); in assay [6], 1.68 µM (active); in assay [7], 9.78 µM (active); in assay [8] it was 10.6 µM (active). Moreover, the Potency in assay [9] is 21.1 µM (active); in assay [10], 9.44 µM (active); in assay [11], 4.33 µM (active); in [12], 5.31 µM (active); in [13] it was 2.46 µM (active); in [14] it was 8.41 µM (active). Also, the Potency in [15] was 4.37 µM (active); in [16], 5.96 µM (active).

For the compound `COc1cccc2c1C(=O)c1c(O)c3c(c(O)c1C2=O)C[C@@](O)(C(=O)CO)C[C@@H]3O[C@H]1C[C@H](N)[C@H](O)[C@H](C)O1`, the Potency is 0.745 µM (active) in assay [3]; 4.22 µM (active) in assay [4]; 1.06 µM (active) in assay [6]; 0.668 µM (active) in assay [17]; 0.347 µM (active) in [7]; 0.133 µM (active) in assay [8]. In addition, the Potency in [9] is 13.3 µM (active); in assay [10], 13.3 µM (active); in assay [11], 0.217 µM (active); in [18] it was 0.473 µM (active); in assay [13], 1.38 µM (active); in assay [14], 1.88 µM (active). Further, the results for the Potency in assay [15] and in assay [16] were 1.1 µM (active) and 2.37 µM (active), respectively.

Regarding `CCOc1ccc2nc3cc(N)ccc3c(N)c2c1`, the Potency entry in assay [19], in [5], in assay [8] and in [18] was “inactive” each time. The Potency in [6] is 26.6 µM (active); in assay [7] it was 15.5 µM (active); in assay [11], 15.4 µM (active); in [13] it was 11 µM (active).

With `Oc1c(I)cc(I)c2cccnc12`, the Potency entry in assay [19], in assay [9], in assay [18] and in [14] was “inactive” each time. The Potency in [5] is 13.3 µM (active).

Consider `CCCCCCCCCCCCCCCC[N+](C)(C)CCN(Cc1ccc(OC)cc1)c1ncccn1`, for which the Potency in [6] was 16.8 µM (active); in assay [17] it was 13.3 µM (active); in [7] it was 24.6 µM (active); in assay [10], 15 µM (active); in [11], 27.3 µM (active); in assay [12], 23.7 µM (active). Moreover, the Potency is 7.77 µM (active) in assay [13], 13.3 µM (active) in assay [14] and 6.92 µM (active) in [15].

Take `COC1=CC(=O)C[C@@H](C)[C@]12Oc1c(Cl)c(OC)cc(OC)c1C2=O`: the Potency result in assay [19], in assay [9], in assay [18] and in [16] was “inactive” in each case. In addition, the Potency was 21.1 µM (active) in assay [5] and 11.9 µM (active) in [8].

For `COc1cc(NS(C)(=O)=O)ccc1Nc1c2ccccc2nc2ccccc12`, the compound was called inactive in [2].

`CC(=O)OCC(=O)[C@@]12OC(C)(C)O[C@@H]1C[C@H]1[C@@H]3C[C@H](F)C4=CC(=O)C=C[C@]4(C)[C@@]3(F)[C@@H](O)C[C@@]12C`: the Potency entry in assay [19], in assay [5], in assay [6], in assay [8], in assay [9] and in assay [11] was “inactive” throughout. In addition, the Potency result in [18], in assay [13], in assay [14] and in [16] was “inactive” each time.

In the case of `CCCCCCC[N+](CC)(CC)CCCCc1ccc(Cl)cc1`, the Potency was 26.6 µM (active) in assay [4]; 10.6 µM (active) in assay [5]; 3.35 µM (active) in assay [6]; 8.71 µM (active) in assay [7]; 10.6 µM (active) in [8]; 6.68 µM (active) in assay [10]. The Potency is 19.4 µM (active) in assay [11]; 13.3 µM (active) in [18]; 2.99 µM (active) in assay [12]; 7.77 µM (active) in [13]; 11.9 µM (active) in [14]; 3.89 µM (active) in [15]. In addition, in assay [16], the Potency is 13.3 µM (active).

For the compound `C[n+]1c2cc(N)ccc2cc2ccc(N)cc21` (tested in a mixture with another compound), the Potency in assay [3] is 14.9 µM (active); in [4] it was 21.1 µM (active); in assay [6] it was 5.31 µM (active); in assay [7], 3.47 µM (active); in assay [8], 11.9 µM (active); in [9], 13.3 µM (active). Also, the Potency in assay [11] is 3.86 µM (active); in [18] it was 7.5 µM (active); in assay [13], 3.89 µM (active); in [14], 8.41 µM (active); in assay [16], 15 µM (active).

In the case of `C=C(CC)C(=O)c1ccc(OCC(=O)O)c(Cl)c1Cl`, the Potency entry in assay [19], in assay [14] and in assay [15] was “inactive” throughout. Besides, the Potency is 18.8 µM (active) in assay [17], 21.1 µM (active) in assay [8] and 17.2 µM (active) in assay [11].

Regarding `CCCSS/C(CCO)=C(\C)N(C=O)Cc1cnc(C)nc1N`, the Potency result in assay [19], in assay [7], in [9], in assay [13] and in assay [14] was “inactive” in each case. Also, the Potency in assay [17] was 15 µM (active); in assay [8], 16.8 µM (active); in assay [15] it was 21.9 µM (active).
